PubChem BioAssay (NCI)
This is part of a sample that, as a whole, favours compounds with a hit. Of some 79,000 tested, about 15% had one in any assay. Values without a mark were called inactive. Activity calls are given as the source filed them. Cut-off read from the data, not from the text of the source: active = growth inhibition above about 70%; inactive = the rest.

Experiments:
[1] = NCI Yeast Anticancer Drug Screen. Data for the rad50 strain (AID 155);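 note: 0% = growth of vehicle-only cultures of the same strain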; details: S. cerevisiae rad50 strain growth inhibition; at 50.0 µM; hits give high values
Method in brief: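 Compounds were tested on a yeast strain with an engineered DNA damage repair alteration; the reported value is growth inhibition normalised to vehicle treatment.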

[2] = NCI Yeast Anticancer Drug Screen. Data for the mec2-1 strain (AID 157); details: S. cerevisiae mec2-1 strain, at 50.0 µM, hits give high values
Method in brief: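 Compounds were applied to mec2-1 yeast cells. Their growth was then compared with that of vehicle-treated cultures to give growth inhibition.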

[3] = NCI Yeast Anticancer Drug Screen. Data for the sgs1 mgt1 strain (AID 161);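 note: 0% = growth of cultures given vehicle only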; details: S. cerevisiae sgs1 mgt1 strain, at 50.0 µM, hits give high values
Method in brief: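 Growth of a repair-deficient yeast mutant was monitored after compound treatment and expressed as inhibition relative to vehicle-treated cultures.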

[4] = NCI Yeast Anticancer Drug Screen. Data for the cln2 rad14 strain (AID 165);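 note: 0% = growth equal to vehicle treated cultures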; details: S. cerevisiae cln2 rad14 strain, at 50.0 µM, hits give high values
Method in brief: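 Strain: cln2 rad14 yeast, altered in cell cycle control and DNA damage repair. Read-out: growth inhibition vs vehicle.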

[5] = NCI Yeast Anticancer Drug Screen. Data for the bub3 strain (AID 167); details: S. cerevisiae bub3 mutant strain, at 50.0 µM, hits give high values
Method in brief: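 Growth of a checkpoint-deficient yeast mutant is measured after compound exposure. Values represent inhibition relative to vehicle.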

[6] = NCI Yeast Anticancer Drug Screen. Data for the mlh1 rad18 strain (AID 175); details: S. cerevisiae mlh1 rad18 strain growth inhibition; at 50.0 µM; hits give high values
Method in brief: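 A repair-deficient yeast strain is exposed to test compound, and growth is scored relative to vehicle-treated controls.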

## CCOC(=O)CCC(=O)Oc1cccc2c1C(=O)c1c(OC(=O)CCC(=O)OCC)cccc1C2=O
[1]
  growth inhibition: 40.5%
[2]
  growth inhibition: 37%
[3]
  growth inhibition: 9.8%
[4]
  growth inhibition: 17.2%
[5]
  growth inhibition: 6.45%
[6]
  growth inhibition: 47.7%

## O=C(CC(=O)c1ccccc1)Nc1ccc(-c2nc3ccccc3c(=O)[nH]2)cc1
[1]
  growth inhibition: 20.1%
[2]
  growth inhibition: 10.5%
[3]
  growth inhibition: 19.9%
[4]
  growth inhibition: 1.9%
[5]
  growth inhibition: 19.6%
[6]
  growth inhibition: 27.7%

## COc1cccc2c(=O)c3c(oc12)CCC(C)C3 (configuration not stated)
[1]
  growth inhibition: -10.6%
[2]
  growth inhibition: 4.35%
[3]
  growth inhibition: 5.85%
[4]
  growth inhibition: -35.7%
[5]
  growth inhibition: -14.8%
[6]
  growth inhibition: -9.4%

## NNc1nnc(NN)c2ccccc12
[1]
  growth inhibition: 1.75%
[2]
  growth inhibition: -2.05%
[3]
  growth inhibition: 0.8%
[4]
  growth inhibition: 3.65%
[5]
  growth inhibition: 4.45%
[6]
  growth inhibition: 4.7%

## Cc1cc(C(=O)NN)no1
[1]
  growth inhibition: -4.75%
[2]
  growth inhibition: -4.4%
[3]
  growth inhibition: -3.9%
[4]
  growth inhibition: -10.4%
[5]
  growth inhibition: -7.15%
[6]
  growth inhibition: -8.15%

## Nc1nc(N)nc(C2CC3C=CC2C3)n1 (configuration not stated)
[1]
  growth inhibition: -1.55%
[2]
  growth inhibition: -13.9%
[3]
  growth inhibition: -4.4%
[4]
  growth inhibition: -10%
[5]
  growth inhibition: 2.1%
[6]
  growth inhibition: -0.95%

## CSC1=NNC(c2ccccc2)=C(c2ccccc2)S1
[1]
  growth inhibition: -1.55%
[2]
  growth inhibition: 4.2%
[3]
  growth inhibition: 52%
[4]
  growth inhibition: -31.8%
[5]
  growth inhibition: 59.7%
[6]
  growth inhibition: 0.45%

## CCCC(=O)Nc1cc(C(=O)N2C[C@H]3C[C@@]34C2=CC(=O)c2[nH]cc(C)c24)n(COC)c1
[1]
  growth inhibition: 43.9%
[2]
  growth inhibition: 59.2%
[3]
  growth inhibition: 68.2%
[4]
  growth inhibition: 41.4%
[5]
  growth inhibition: 5.85%
[6]
  growth inhibition: 69.8%

## O=C1Nc2ccccc2C2=C3CCCCC3=NNC12 (configuration not stated)
[1]
  growth inhibition: 97.7% (active)
[2]
  growth inhibition: 93.8% (active)
[3]
  growth inhibition: 97.7% (active)
[4]
  growth inhibition: 68.2%
[5]
  growth inhibition: 97.5% (active)
[6]
  growth inhibition: 86% (active)

## CO[C@H]1C=C[C@]23c4cc5c(cc4CN(CC2O)[C@@H]3C1)OCO5 (some centres not stated)
[1]
  growth inhibition: 8.65%
[2]
  growth inhibition: -11.7%
[3]
  growth inhibition: 26.4%
[4]
  growth inhibition: 12.6%
[5]
  growth inhibition: 2.55%
[6]
  growth inhibition: -20.9%

## COC(=O)N/N=C/c1ccc(NC(C)=O)cc1
[1]
  growth inhibition: 7.8%
[2]
  growth inhibition: 0%
[3]
  growth inhibition: -13.8%
[4]
  growth inhibition: -75.6%
[5]
  growth inhibition: -4.95%
[6]
  growth inhibition: -5%

## O=C(CCl)OCC(CCl)OC(=O)CCl (configuration not stated)
[1]
  growth inhibition: -3.6%
[2]
  growth inhibition: 29.1%
[3]
  growth inhibition: 37.1%
[4]
  growth inhibition: -15.2%
[5]
  growth inhibition: 41.6%
[6]
  growth inhibition: 0.6%

## C=CCC12CC(C)OC1=Nc1ccccc1NC2=O (configuration not stated)
[1]
  growth inhibition: -0.95%
[2]
  growth inhibition: -1.85%
[3]
  growth inhibition: -18.2%
[4]
  growth inhibition: 21.1%
[5]
  growth inhibition: 7.2%
[6]
  growth inhibition: -9.8%

## N#Cc1nc(/C=C/c2nc(C#N)c(N)o2)oc1N
[1]
  growth inhibition: -34.5%
[2]
  growth inhibition: -28.7%
[3]
  growth inhibition: -5.25%
[4]
  growth inhibition: 9.25%
[5]
  growth inhibition: 8.4%
[6]
  growth inhibition: -0.95%

## Cc1cccc(/C=N\N=C\c2cccc(C)n2)n1
[1]
  growth inhibition: 3.9%
[2]
  growth inhibition: -10.2%
[3]
  growth inhibition: -3.25%
[4]
  growth inhibition: -3%
[5]
  growth inhibition: -1.45%
[6]
  growth inhibition: 23.3%

## C=C(C)CN(CC(=C)C)c1nc(N)nc(N)n1
[1]
  growth inhibition: -35.2%
[2]
  growth inhibition: -2.95%
[3]
  growth inhibition: -21.9%
[4]
  growth inhibition: -43.5%
[5]
  growth inhibition: -2.1%
[6]
  growth inhibition: -13.1%

## C=CCCCCCCCCC(=O)NCC1CC1
[1]
  growth inhibition: -10.8%
[2]
  growth inhibition: -7.1%
[3]
  growth inhibition: 2.5%
[4]
  growth inhibition: -44.8%
[5]
  growth inhibition: -27.9%
[6]
  growth inhibition: -4.75%

## Cc1ccc(NC(=O)Nc2cccc(Cl)c2C)cc1C
[1]
  growth inhibition: 3.75%
[2]
  growth inhibition: 11.5%
[3]
  growth inhibition: 12.8%
[4]
  growth inhibition: -1.85%
[5]
  growth inhibition: 8.45%
[6]
  growth inhibition: -15.9%

## CC(=O)Oc1cccc2ccccc12
[1]
  growth inhibition: -23.4%
[2]
  growth inhibition: -25.5%
[3]
  growth inhibition: 1%
[4]
  growth inhibition: -109%
[5]
  growth inhibition: -36.8%
[6]
  growth inhibition: -5.65%

## CCN1c2ccccc2CC(C#N)(CCN(C)C)c2ccccc21 (configuration not stated)
[1]
  growth inhibition: 1.5%
[2]
  growth inhibition: 5.45%
[3]
  growth inhibition: 2.65%
[4]
  growth inhibition: -10.8%
[5]
  growth inhibition: 6.95%
[6]
  growth inhibition: -0.35%

## CCCCCCCNC1=C(O)c2ccccc2C(=O)C1=O
[1]
  growth inhibition: -11.4%
[2]
  growth inhibition: 15.8%
[3]
  growth inhibition: 2.2%
[4]
  growth inhibition: -44.2%
[5]
  growth inhibition: 12.3%
[6]
  growth inhibition: 6.2%

## CCC(O)(c1ccc(OC)cc1)C(c1ccccc1)c1ccccn1 (configuration not stated)
[1]
  growth inhibition: -1.3%
[2]
  growth inhibition: -8.8%
[3]
  growth inhibition: 6.5%
[4]
  growth inhibition: -16.5%
[5]
  growth inhibition: 2.8%
[6]
  growth inhibition: -0.65%

## COC1C=CC2OC(c3ccccc3)OCC2O1 (configuration not stated)
[1]
  growth inhibition: -16.2%
[2]
  growth inhibition: 9.1%
[3]
  growth inhibition: -9.6%
[4]
  growth inhibition: -35%
[5]
  growth inhibition: 10%
[6]
  growth inhibition: -1.65%

## O=C(O)C1CC2CC(=O)C1C2 (configuration not stated)
[1]
  growth inhibition: 12.8%
[2]
  growth inhibition: -5.45%
[3]
  growth inhibition: -0.85%
[4]
  growth inhibition: -9.75%
[5]
  growth inhibition: 3.4%
[6]
  growth inhibition: 9%

## CCCCS(=O)(=O)Nc1cccc(C(=O)O)c1
[1]
  growth inhibition: 2.85%
[2]
  growth inhibition: -9.1%
[3]
  growth inhibition: 20.9%
[4]
  growth inhibition: -17.4%
[5]
  growth inhibition: 39.8%
[6]
  growth inhibition: -7.15%

## NC(N)=N/N=C/c1c(Cl)nc2sccn12
[1]
  growth inhibition: -11.4%
[2]
  growth inhibition: -64.8%
[3]
  growth inhibition: -17.5%
[4]
  growth inhibition: -30.3%
[5]
  growth inhibition: -8.8%
[6]
  growth inhibition: -5.6%

## CCOC(=O)c1cc2cc(Cc3ccc4[nH]c(C(=O)OCC)cc4c3)ccc2[nH]1
[1]
  growth inhibition: -12.8%
[2]
  growth inhibition: -21.4%
[3]
  growth inhibition: -26.2%
[4]
  growth inhibition: -26.4%
[5]
  growth inhibition: -32.2%
[6]
  growth inhibition: -43.6%

## O=C(O)c1c[nH]c(=O)[nH]c1=O.[Cu+2]
[1]
  growth inhibition: -23.9%
[2]
  growth inhibition: -13%
[3]
  growth inhibition: -12.4%
[4]
  growth inhibition: -44.5%
[5]
  growth inhibition: -40.8%
[6]
  growth inhibition: -21.2%

## NC(CSC(=O)c1ccccc1)C(=O)O (configuration not stated)
[1]
  growth inhibition: -14.2%
[2]
  growth inhibition: -3.45%
[3]
  growth inhibition: -19.8%
[4]
  growth inhibition: -2.55%
[5]
  growth inhibition: -30.2%
[6]
  growth inhibition: -19.9%

## CCCCCCCCCCCOC(=O)CCl
[1]
  growth inhibition: 1.4%
[2]
  growth inhibition: -13%
[3]
  growth inhibition: -16.9%
[4]
  growth inhibition: -12.3%
[5]
  growth inhibition: -12.8%
[6]
  growth inhibition: -7.4%

## Cc1cc(N=[N+]=[N-])c2ccc(Cl)cc2n1
[1]
  growth inhibition: -8.15%
[2]
  growth inhibition: 1.05%
[3]
  growth inhibition: -5.55%
[4]
  growth inhibition: -47%
[5]
  growth inhibition: 8.55%
[6]
  growth inhibition: 33.1%

## Brc1ccc(Br)nc1
[1]
  growth inhibition: -7.6%
[2]
  growth inhibition: -4.65%
[3]
  growth inhibition: -10.1%
[4]
  growth inhibition: 8.05%
[5]
  growth inhibition: -10.1%
[6]
  growth inhibition: -12.9%

## N#CCCN(CCC#N)c1ccc(C=Nc2ccc(F)cc2)cc1
[1]
  growth inhibition: 20%
[2]
  growth inhibition: 9.65%
[3]
  growth inhibition: 11.9%
[4]
  growth inhibition: 15.8%
[5]
  growth inhibition: 18.5%
[6]
  growth inhibition: 45.2%

## CCCNC(=O)N(CCC)S(=O)(=O)c1ccc(Cl)cc1
[1]
  growth inhibition: -6.85%
[2]
  growth inhibition: 8.45%
[3]
  growth inhibition: 12.3%
[4]
  growth inhibition: 24.6%
[5]
  growth inhibition: 22.7%
[6]
  growth inhibition: 25.6%

## CCOC(=O)CNC(=O)C(Cc1cnc[nH]1)NC(=O)CNC(=O)OCc1ccccc1 (configuration not stated)
[1]
  growth inhibition: 1.15%
[2]
  growth inhibition: -2.15%
[3]
  growth inhibition: 9.75%
[4]
  growth inhibition: -23.9%
[5]
  growth inhibition: 1.1%
[6]
  growth inhibition: 9.2%

## CCOC1(C)Oc2cc3c(cc2C(c2cc(OC)c(OC)c(OC)c2)C1C)OCO3 (configuration not stated)
[1]
  growth inhibition: 12.4%
[2]
  growth inhibition: 1.55%
[3]
  growth inhibition: -6.75%
[4]
  growth inhibition: -29.4%
[5]
  growth inhibition: 1.4%
[6]
  growth inhibition: 32.5%

## Clc1nc(Cl)c2ncnc(Cl)c2n1
[1]
  growth inhibition: -34.5%
[2]
  growth inhibition: 16.1%
[3]
  growth inhibition: -23.2%
[4]
  growth inhibition: -11.4%
[5]
  growth inhibition: -3.7%
[6]
  growth inhibition: -5.7%
